Experimental data: PubChem BioAssay AID1053 (University of Pittsburgh Molecular Library Screening Center, 2008)
Values joined by “and” are separate entries in the source; they are usually repeats but may differ in a detail not shown here. Equal entries are not always repeated. Values without a mark were called inactive. How the calls were made is not given here.

Biological target: Serine/threonine-protein kinase PLK1 (Homo sapiens) (UniProt P53350)
Assay: Plk1 polo box domain binding inhibitors, SAR follow-up, biochemical, fluorescence polarization, purchased analogs (AID 1053)
Conditions: Plk1 PBD fluorescence polarization peptide binding; at 20 µM; stronger effect = higher value

Serine/threonine-protein kinase PLK1 (Homo sapiens), sequence (P53350 whole entry, looked up, the tested form may be a part): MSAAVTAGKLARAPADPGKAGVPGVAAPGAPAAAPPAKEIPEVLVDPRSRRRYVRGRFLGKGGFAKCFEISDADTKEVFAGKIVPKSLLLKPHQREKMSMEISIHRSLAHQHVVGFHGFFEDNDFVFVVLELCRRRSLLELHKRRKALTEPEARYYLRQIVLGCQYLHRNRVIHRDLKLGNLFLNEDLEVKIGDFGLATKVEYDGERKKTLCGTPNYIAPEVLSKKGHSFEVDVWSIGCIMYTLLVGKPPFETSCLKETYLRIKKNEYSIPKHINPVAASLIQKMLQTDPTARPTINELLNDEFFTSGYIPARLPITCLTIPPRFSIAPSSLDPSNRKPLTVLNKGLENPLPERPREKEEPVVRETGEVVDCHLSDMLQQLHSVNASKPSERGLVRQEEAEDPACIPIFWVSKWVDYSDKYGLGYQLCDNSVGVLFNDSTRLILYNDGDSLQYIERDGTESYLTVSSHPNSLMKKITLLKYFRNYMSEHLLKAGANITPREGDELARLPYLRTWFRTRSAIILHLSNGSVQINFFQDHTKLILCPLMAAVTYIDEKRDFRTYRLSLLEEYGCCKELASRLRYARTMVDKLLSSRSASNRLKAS

Row | SMILES | inhibition
1 | Cc1ccc(-c2nnc3[nH]c(=O)n(C)c(=O)c3n2)cc1 | -28.5% and -24.3%
2 | CC(=O)N(CN1C(=O)c2ccccc2C1=O)c1ccc(F)cc1 | -46.9%
3 | CC(=O)N(/N=C1\Sc2ccccc2C1=O)c1ccc(Br)cc1 | 34.2%
4 | CCOC(=O)c1ccc(NC(=O)c2cncc(Br)c2)cc1 | -31.4%
5 | O=C1NC(=O)C(=Cc2ccccc2OCCOc2ccccc2)C(=O)N1 | -20.6%
6 | CC(=O)N(/C=C1\Sc2ccccc2C1=O)c1ccc(I)cc1 | -16.1%
7 | CC(=O)N(CN1C(=O)c2ccccc2C1=O)c1cc(C)ccc1C | -34.4%
8 | CCCCCOC(=O)c1ccc(NC(=O)c2ccc([N+](=O)[O-])cc2)cc1 | 28.2%
9 | COc1ccc(-c2nnc3[nH]c(=O)n(C)c(=O)c3n2)cc1 | -45.9% and -39.6%
10 | CC(=O)N(/N=C1\Sc2ccccc2C1=O)c1ccccc1I | -47.1%
11 | CCOC(=O)c1ccc(NC(=O)C2CCC(C)CC2)cc1 (stereo not given) | -28.3%
12 | CCOC(=O)c1ccc(N=Cc2c(O)n(-c3ccc(C)cc3)c(=O)[nH]c2=O)cc1 | -22.9%
13 | CCN(CC)CCOC(=O)c1ccc(N=Cc2c(O)n(-c3c(C)cc(C)cc3C)c(=O)[nH]c2=O)cc1 | -134%
14 | CC(=O)N(/N=C1\Sc2ccccc2C1=O)c1ccccc1[N+](=O)[O-] | 32%
15 | CCOC(=O)c1ccc(N=Cc2c(O)[nH]c(=O)[nH]c2=O)cc1 | 49.9%
